Experimental data as given in PubChem BioAssay (NCI).
The panel holds about 83,000 compounds, 20% with a hit somewhere; the sample as a whole holds those more often.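 For each line, cells grew in 96-well plates with the test compound present at a single concentration for 48 hours.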 Values without a mark were called inactive. Calls of active or inactive are those of the source. How the source made its calls: active means growth percent below 10; inactive means the rest.

Columns and labels:
Experiment in all cases: NCI-60 one-dose screen, 48 h (100 = growth as untreated, 0 = no growth, -100 = all killed)
Settings in all cases: 10 µM unless noted
SR leukemia = system: SR leukemia
RPMI-8226 leukemia = system: RPMI-8226 leukemia
OVCAR-8 ovarian = system: OVCAR-8 ovarian
OVCAR-5 ovarian = system: OVCAR-5 ovarian
OVCAR-4 ovarian = system: OVCAR-4 ovarian
SK-OV-3 ovarian = system: SK-OV-3 ovarian
IGROV1 ovarian = system: IGROV1 ovarian
HS 578T breast = system: HS 578T breast
NCI/ADR-RES ovarian = system: NCI/ADR-RES ovarian
T-47D breast = system: T-47D breast
BT-549 breast = system: BT-549 breast
MDA-MB-435 melanoma = system: MDA-MB-435 melanoma
SW-620 colon = system: SW-620 colon
MCF7 breast = system: MCF7 breast
HCT-116 colon = system: HCT-116 colon
HCC-2998 colon = system: HCC-2998 colon
KM12 colon = system: KM12 colon

Row | Structure (SMILES) | growth (SR leukemia) | growth (RPMI-8226 leukemia) | growth (OVCAR-8 ovarian) | growth (OVCAR-5 ovarian) | growth (OVCAR-4 ovarian) | growth (SK-OV-3 ovarian) | growth (IGROV1 ovarian) | growth (HS 578T breast) | growth (NCI/ADR-RES ovarian) | growth (T-47D breast) | growth (BT-549 breast) | growth (MDA-MB-435 melanoma) | growth (SW-620 colon) | growth (MCF7 breast) | growth (HCT-116 colon) | growth (HCC-2998 colon) | growth (KM12 colon)
1 | CCNC(=O)N1CCc2cc(OC)c(OCCc3ccc(OC)c(N)c3)cc2C1c1cc(C)c(C)cc1C (stereo not drawn) | 15.1% | 32.4% | 39% | 51.7% | 62.6% | 61.4% | 31.9% | 36.1% | 20.8% | 52.6% | 25.6% | 17.2% | 15.7% | 22.7% | 17.3% | 49.2% | 33.8%
2 | C[C@@H]1C[C@H]2C(=O)O[C@@H](C)C(NC(=O)[C@H](Cc3cc(F)cc(F)c3)NC(=O)Nc3ccc(C4CC4)cc3F)C(=O)N3CCC[C@H]3C(=O)N3CCCC[C@H]3C(=O)N[C@@H](CO)C(=O)N2C1 (stereo partly drawn) | 28.1% | 14.9% | 20.9% | 29.9% | 21.3% | 21% | 42.2% | 32.7% | 36.1% | 21.7% | 27.6% | 17.9% | 35.8% | 16.1% | 10.6% | 24% | 38%
3 | COc1cc(-c2nc(SC(C)C)n(C(C)C)c(=O)c2C#N)ccc1OCc1ccccc1 | 39.9% | 78.4% | 77% | 93.2% | 4.7% (active) | 103% | 67.1% | 70.1% | 76% | 52.6% | 93.8% | – | 52.4% | 75.3% | 42.9% | 87.6% | 95.1%
4 | COc1ccc(CCOc2cc3c(cc2OC)CCN(C(=O)NCc2cocn2)C3c2ccc(C)cc2C)cc1 (stereo not drawn) | 5.38% (active) | 7.04% (active) | 17.9% | 28.6% | 51.5% | 38% | 12.9% | -4.03% (active) | 4.95% (active) | 49% | -17% (active) | 8.73% (active) | 23% | 13.5% | 6.95% (active) | 11.5% | 11.4%
5 | CC1(COc2ccc3ncc(C#Cc4cncc(C(=O)Nc5cccc(C(F)(F)F)c5)c4)n3n2)COC1 | 56.5% | 92.7% | 81.4% | 81.7% | 82.1% | 96.9% | 62% | 53.6% | 80.3% | 78.9% | 128% | 89.2% | 69% | 62.8% | 56.4% | 86.9% | 21.1%
6 | CN1CCC(n2cc(Nc3ncc4c(=O)n(-c5c(Cl)cccc5Cl)cc(Br)c4n3)cn2)CC1 | -21.4% (active) | 20.7% | 6.91% (active) | 43.5% | 33.8% | 32.7% | 15% | 45.1% | 34% | 37% | 57.5% | 5.4% (active) | 20.5% | 18.7% | 5.66% (active) | 31% | 14.8%
7 | CNC(=O)c1cc(Oc2ccc3nc(NC(=O)c4cc(N5CCOCC5)cc(C(F)(F)F)c4)sc3c2)ccn1 | 27.1% | 51.6% | 65.5% | 97.1% | 64.8% | 97.9% | 99.6% | 79.2% | 80.2% | 74.2% | 88.1% | 67.8% | 107% | 75.5% | 63.1% | – | 71.3%
8 | c1n[nH]cc1-c1nc2ccc3[nH]ncc3c2c2c1CCCC2 | -9.78% (active) | 41.5% | 23.5% | 43.9% | 54.1% | -19.6% (active) | 20.8% | -4.89% (active) | 51.1% | 15.7% | – | 1.93% (active) | 6.24% (active) | 3.93% (active) | -3.08% (active) | 33.5% | 5.28% (active)
9 | C[C@@H]1C[C@H]2C(=O)O[C@@H](C)C(NC(=O)[C@H](Cc3cc(F)cc(F)c3)NC(=O)Nc3ccc(Cl)cc3F)C(=O)N3CCC[C@H]3C(=O)N3CCCC[C@H]3C(=O)N[C@@H](CO)C(=O)N2C1 (stereo partly drawn) | 31.2% | 14.9% | 21.9% | 35.3% | 22.6% | 22.1% | 47.9% | 33.4% | 47.5% | 34.4% | 35.3% | 19.5% | 39.9% | 16.1% | 9.85% (active) | 26% | 42%
10 | CN1CCN(Cc2ccc(NC(=O)c3cncc(C#Cc4cnc5ccc(NCCCO)nn45)c3)cc2C(F)(F)F)CC1 | -15.6% (active) | -36.9% (active) | -8.06% (active) | 4.78% (active) | -19.9% (active) | -47.5% (active) | 9.68% (active) | -26.5% (active) | 74.1% | 1.95% (active) | -81.5% (active) | -39.8% (active) | -34.6% (active) | -34.5% (active) | -83.6% (active) | -9.99% (active) | -12.1% (active)
11 | COc1ccc2[nH]cc(/C=N/Nc3nc4ccccc4s3)c2c1 | 45.5% | 47.2% | 67.1% | 73.2% | 67.2% | 65.7% | 29.8% | 60.6% | 66% | 2.18% (active) | 58.7% | 66.2% | 74.7% | 22.5% | 46.8% | 41% | 13.6%
12 | CNC(=O)c1cc(Oc2ccc3nc(NC(=O)c4cccc(OC(F)(F)F)c4)sc3c2)ccn1 | 58.3% | 71.7% | 81.7% | 95.3% | 56.5% | 88.4% | 90.3% | 69.6% | 67.3% | 63.1% | 137% | 79% | 103% | 77.6% | 75.5% | 108% | 85.6%
13 | Cc1ccc(C(=O)NN2C(=O)/C(=C/C=C/c3ccco3)SC2=S)cc1 | 84.5% | 102% | 99.7% | 100% | 92.8% | 107% | 98.4% | 96.5% | 97.5% | 95.4% | 137% | – | 106% | 82% | 98.2% | 107% | 102%
14 | CCOc1ccc(C(=O)Nc2ncc(Cc3ccc(F)cc3)s2)cc1 | 19.6% | 25.5% | 22.1% | 34.1% | 54.1% | 36.2% | 40% | 1.23% (active) | 18.2% | 34.1% | 57.1% | -16.1% (active) | 26.1% | 19.1% | 13.2% | 15.5% | 16.7%
15 | CCOC(=O)c1c(Nc2ccccc2)nn2c(-c3ccccc3)ccnc12 | 74.4% | 30.7% | 96.1% | 93.4% | 95.9% | 102% | 110% | 91.9% | 87.6% | 91% | 145% | 96.1% | 105% | 91.8% | 86.7% | 97.1% | 88.9%
16 | Cc1ccc2c(c1)C(=O)/C(=C/c1cccc(F)c1)S2 | 101% | 84.6% | 103% | 105% | 99.7% | 99% | 97.7% | 104% | 109% | 101% | 134% | 98.1% | 105% | 73.7% | 105% | 113% | 101%
